Each structure is given as a SMILES string.

The values below come from publication PMC5540273 (PLoS ONE, 2017).
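Further: KINOMEscan kinase panel screen.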

In this experiment the test system is DYRK2. The settings on record: concentration: 1 μM, replicates: in singlicate; n = 1.
Consider `Nc1ncc(-c2ccc3nccc(-c4ccncc4)c3c2)cc1S(=O)(=O)N1CCCCC1` [GSK1693850], for which the “%Inh” value amounted to 22%.

On to `COc1cccc(CC(=O)N2CCc3cc(-c4cn(C)c5ncnc(N)c45)ccc32)c1` [GSK2608899], for which the “%Inh” value is on record as 22%. The result for `CC(C)NCC(Cc1ccccc1)NC(=O)c1cc(Br)c(-c2ccnc3[nH]ccc23)s1.Cl.Cl` (stereo not shown) [GSK1383281] reads 33%; that for `Nc1ncc(-c2cn[nH]c2)c2scc(-c3ccc4c(c3)CCN4C(=O)Cc3ccccc3)c12` [GSK2593067], 7%; that for `Cc1cccc(Nc2nc(NCCN)ncc2C(N)=O)c1` [GSK1292139], 33%. With `CC(C)c1nc(-c2cccc(NS(=O)(=O)c3c(F)cccc3F)c2)c(-c2ccnc(Nc3ccc(N4CCOCC4)nc3)n2)s1.Cl` [GSK1723980] the figure was 18%; with `Cc1ccc(-c2ccc3occ(-c4ccc(S(C)=O)cc4)c3c2)nn1` (stereo not shown), 0%; with `COc1ccc(C2=C(Nc3cccc(O)c3)C(=O)NC2=O)cc1` [SB-390766], 30%. With `COc1ccc(NC(=O)c2ccoc2)cc1-c1ccc(C(=O)NCC2CC2)cc1` [GW810437], the “%Inh” value came out at 21%. As to `Cc1nn2c(=O)cc(N3CCO[C@H](C)C3)nc2n1Cc1cccc(Cl)c1Cl` [GSK2373693], the “%Inh” value turned out to be 12%. On to `Cl.O=C(Nc1ccc(Oc2ccc3[nH]c(NC(=O)c4ccco4)nc3c2)cc1)Nc1cc(C(F)(F)F)ccc1F` [GW683134], for which the “%Inh” value is recorded as 0%.

With `O=C(O)C(F)(F)F.O=c1[nH]ccc2nc(N[C@@H]3CCNC3)nc(Nc3ccc4c(c3)S(=O)(=O)CC4)c12` [GSK2181306], the “%Inh” value turned out to be 52%. With `O=C(Nc1n[nH]c2cc(-c3cccs3)ccc12)C1CC1` [SB-731284], the “%Inh” value came out at 34%.

For `CNc1nccc(-c2ccc3c(N)n[nH]c3c2)n1` [GSK2206003], the “%Inh” value is listed as 90%. The result for `COc1cccc(NC(=O)NCCNc2ccnc(Nc3ccc(F)cc3)n2)c1` [GSK1379879] reads 0%; that for `CN(c1ccc2c(c1)nc(NCc1ccccc1)n2C)c1ccnc(Nc2ccc(CS(C)(=O)=O)cc2)n1.Cl` [GW811603], 0%; that for `Cc1ccc(O)cc1Nc1ccnc2cc(-c3ccc(CN4CCCCC4)o3)ccc12` [GW557777], 2%.

As to `Cc1cccc(Nc2nc(N[C@H]3CCCC[C@H]3N)ncc2C(N)=O)c1.Cl` [GSK986310], the “%Inh” value worked out at 24%. With `c1ccc(Oc2ccc(Nc3ccnc4cc(-c5ccc(CN6CCCCC6)o5)ccc34)cc2)nc1` [GW567143] the figure was 10%; with `CC(C)c1nc(-c2ccc(F)c(NS(=O)(=O)c3c(F)cccc3F)c2)c(-c2ccnc(Nc3ccc(N4CCOCC4)nc3)n2)s1` [GSK1804250], 2%. The result for `CCNc1nccc(-c2c(-c3ccc(F)cc3)ncn2C2CCN(C)CC2)n1` reads 100%; that for `Fc1cc(Cl)ccc1Nc1ccnc2cc(-c3ccc(CN4CCSCC4)o3)ccc12` [GW560106], 13%. With `NCCC(NC(=O)c1cc(Br)c(-c2ccnc3[nH]ccc23)s1)c1ccccc1.O=C(O)C(F)(F)F.O=C(O)C(F)(F)F` (stereo not shown) [GSK1307810] the figure was 57%; with `Cc1ccc(NC(=O)c2ccc(Cl)c(Cl)c2)cc1-c1ccc(C(=O)Nc2ccncc2)cc1` [GSK1398460], 7%; with `O=C(O)C(F)(F)F.O=c1[nH]ccc2nc(N[C@@H]3CCNC3)nc(Nc3cc(Cl)cc(Cl)c3)c12` [GSK2188764], 36%. `Nc1ncnc2scc(-c3ccc(NC(=O)Cc4cc(F)ccc4F)cc3)c12.O=C(O)C(F)(F)F` [SB-731254-M]: the “%Inh” value is 0%. For `Cc1ccc(NC(=O)c2ccnc(N3CCCCC3)c2)cc1-c1ccc(C(=O)NCC2CC2)cc1` [GW775610], the “%Inh” value was determined as 2%. As for `Fc1cc(Cl)ccc1Nc1ccnc2cc(-c3ccc(CN4CCOCC4)o3)ccc12` [GW560109], the “%Inh” value was found to be 13%. The result for `CS(=O)(=O)c1cccc(CNc2nc(Nc3ccc4c(c3)CCC(=O)N4)ncc2C(F)(F)F)c1` reads 0%; that for `Cc1cc(-c2c(-c3ccc(F)cc3)ncn2CCCN2CCOCC2)nc(N)n1` [SB-222517], 34%. The result for `CN1CCN(Cc2ccc(NC(=O)Nc3ccc(N(C)c4ccnc(Nc5ccc(CS(C)(=O)=O)cc5)n4)cc3)cc2)CC1.Cl` [GW827654] reads 32%; that for `COc1cccc(C2=C(Nc3cccc(O)c3)C(=O)NC2=O)c1` [SB-390771], 9%; that for `O=C(Nc1n[nH]c2nc(-c3cccc(O)c3)ccc12)C1CC1` [SB-711805], 79%. `CN(c1ccc(NC(=O)Nc2cccc(Cl)c2)cc1)c1ccnc(N)n1.Cl` [GW830707]: the “%Inh” value is 14%. The result for `CC(=O)Nc1cn2nc(Oc3cccc(NC(=O)c4cccc(C(F)(F)F)c4)c3)ccc2n1` reads 0%; that for `COc1ccc(C)c(Nc2ccnc(Nc3ccc(-c4cnc[nH]4)cc3)n2)c1.Cl` [GW784041], 0%; that for `Cl.Cl.NC(CNC(=O)c1cc(Br)c(-c2ccnc3[nH]ccc23)s1)c1ccccc1` (stereo not shown) [GSK1322949], 80%.
